# This is part of a sample that, as a whole, favours compounds with a hit. Of some 83,000 tested, about 20% had one in any assay.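 A percent growth of 40 corresponds to 60% growth inhibition; 0 means no net growth; -100 means all cells died. Active threshold: below 10.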 The source made the active and inactive calls.
# Tested on: HCT-15 colon
# Assay: NCI-60 one-dose screen, 48 h (100 = growth as untreated, 0 = no growth, -100 = all killed)
# Settings: 10 µM unless noted
# Description: Growth inhibition of the HCT-15 human tumor cell line is measured as a screen for anti-cancer activity. Cells are grown in 96 well plates and exposed to the test compound for 48 hours. Compounds are tested at a single concentration, which is 10^-5 M for most compounds. The reported endpoint is percent growth (GI% or GIPRCNT), where numbers from 0 - 100% represent growth inhibition, and numbers from -100% - 0 represent cell death. For example, a value of 40 represents 60% growth inhibition. A value of 0 means no net growth occurred over the course of the experiment. A value of -40 indicates 40% of cells at the beginning of the experiment died by the end of the experiment. A value of -100 means all cells are dead at the end of the experiment.
# NCI-60 Human Tumor Cell Lines Screen was performed using the standard one-dose NCI protocol, which is described in more detail at https://dtp.cancer.gov/discovery_development/nci-60/default.htm.
# Compounds with GIPRCNT values below 10 were considered active. Activity score was based on GIPRCNT using the following formula: […]
# Score is 0 for GIPRCNT values of 100 or above, 50 for GIPRCNT values of 0, and 100 for GIPRCNT values of -100.
row,Structure (SMILES),growth
1,O=C1c2cccnc2C(=O)c2c1c(C(=O)OCCN1CCOCC1)c1ccccn21,-65.6% (active)
2,CCC(=O)Oc1ccc(/C(=C(\C)c2ccccc2)c2ccc(OCCN(CC)CC)cc2)cc1,54.3% (inactive)
3,COc1ccc(C2Nc3ccccc3-n3cccc32)cc1 (stereo not given),92.9% (inactive)
4,O=C1OC2C(I)C3CC2C1C3c1ccccc1 (stereo not given),105% (inactive)
5,CN1C2CCC1/C(=C\c1ccc(Cl)cc1)C1=C2[C@@H](c2ccc(Cl)cc2)C(C#N)=C(N)O1 (stereo not given in full),71.9% (inactive)
6,CC(C)c1c(C(=O)Nc2ccccc2)c(-c2ccccc2)c(-c2ccc(F)cc2)n1CC[C@@H]1CC=CC(=O)O1,-42.7% (active)
7,C=C(C[n+]1ccccc1)[C@@H]1CC[C@]2(C(=O)OC)CC[C@]3(C)[C@H](CC[C@@H]4[C@@]5(C)CC[C@H](O)C(C)(C)[C@@H]5CC[C@]43C)[C@@H]12,106% (inactive)
8,CC[C@H](CO)Nc1nc(NCc2ccccc2)n2ncc(C(C)C)c2n1,2.45% (active)
9,CCc1ccc(C(c2ccc(CC)cc2)C(Cl)(Cl)CCl)cc1,89.7% (inactive)
10,COc1cnc2c(c1)C(=O)c1c-2n(CCCN2CCNCC2)c(=O)c2cc([N+](=O)[O-])ccc12,-80.7% (active)
11,Cc1cc(=O)oc2cc(Oc3nc(-c4cccs4)cn4c(-c5cccs5)cnc34)ccc12,72.9% (inactive)
12,O=C(CCCN1CCOCC1)Nc1ccc(Cn2nnc3c2C(=O)c2nnn(Cc4ccc(NC(=O)CCCN5CCOCC5)cc4)c2C3=O)cc1,95.8% (inactive)
13,COc1cc(C#N)cc(OC)c1OCCN(CCOc1c(OC)cc(C#N)cc1OC)S(=O)(=O)c1ccc(C)cc1,108% (inactive)
14,Cc1ccc(Nc2nc(N)nc(Nc3ccc4ccccc4c3)n2)cc1,29.3% (inactive)
15,CC/C=C\C[C@H](O)C/C=C1/C(=O)C=C[C@@H]1C/C=C\CCCC(=O)NC,-28.4% (active)
16,COCCOc1ccc(-c2nc3ccc(-c4nc5ccc(N6CCN(C)CC6)cc5[nH]4)cc3[nH]2)cc1,85.9% (inactive)
17,C/C(=C(/c1ccc(O)cc1)c1ccc(Cl)cc1)c1ccccc1,-81.9% (active)
18,C=C1CC[C@@H]2[C@](C)(COC(C)=O)[C@H](OC(C)=O)CC[C@@]2(C)[C@@H]1CC(NCc1ccc(F)cc1)C1=CCOC1=O (stereo not given in full),37% (inactive)
19,COc1ccccc1-c1ccc2c(N)c(C(=O)c3ccc4c(c3)OCO4)sc2n1,38.8% (inactive)
20,Clc1cccc(Nc2nc(Nc3cnc4ccccc4c3)c3[nH]cnc3n2)c1,94.4% (inactive)

row,Structure (SMILES),growth
1,C=C1CCC2C3(C)COC(c4ccc(OC)cc4Br)OC3CCC2(C)C1/C=C/C1=CCOC1=O (stereo not given),65.7% (inactive)
2,COc1ccc(-n2cc(-c3ccccc3)c3c(SCC(=O)N/N=C/c4ccc([N+](=O)[O-])cc4)ncnc32)cc1,108% (inactive)
3,Cc1cc(Cl)ccc1Nc1nc(C(F)(F)F)ccc1C(=O)N/N=C/c1ccc(F)cc1,6.36% (active)
4,CCN(CC)CCCCNc1ccc(NCCCCN(CC)CC)c2c1C(=O)c1ccccc1C2=O,76.2% (inactive)
5,CN1/C(=C\C=C\C2=[N+](C)c3ccccc3C2(C)C)C(C)(C)c2ccccc21,8.08% (active)
6,COc1ccc(CNc2nccnn2)cc1,111% (inactive)
7,COc1cnc2c(c1)C(=O)c1c-2n(CCCBr)c(=O)c2cc([N+](=O)[O-])ccc12,20.7% (inactive)
8,O=[N+]([O-])c1c(F)cccc1Nc1cccc(F)c1,104% (inactive)
9,C=CC[N+]1(CCO)CCN=C1CCCCCCCCCCCCC (stereo not given),-74.5% (active)
10,CCCCCCCCSC1=CC(=O)C(OC)=C(OC)C1=O,10.9% (inactive)
11,N#Cc1c(N)nc(N)nc1Nc1ccc(Br)cc1,103% (inactive)
12,O=c1ccc2cc3ccccc3cc2[nH]1,109% (inactive)
13,COc1ccc2[nH]c(=O)c(/C=C/C(=O)c3ccc(Nc4nccc(-c5ccc6ccccc6c5)n4)cc3)cc2c1,110% (inactive)
14,CCCCCCCCCCCCCC1=NCCN1CCO,47.2% (inactive)
15,CN1CCCCC1CCN1c2ccccc2Sc2ccc(Br)cc21 (stereo not given),54.6% (inactive)
16,O=C(O)C(O)C(O)C(=O)O.[NH-]C1CCCCC1[NH-].[Pt+2] (stereo not given),103% (inactive)
17,C[C@@H]1CC[C@@H]2[C@@H]1[C@H](OC(=O)/C=C/c1ccccc1)[C@]1(c3ccccc3)C[C@@H](OC(=O)CO)[C@@]2(C)O1,97.7% (inactive)
18,CC/C(Cc1ccccc1)=C(/c1ccc(O)cc1)c1ccc(OCCN2CCCC2)cc1,-56.2% (active)
19,Cc1ccccc1CCO,99.8% (inactive)
20,COc1ccc(/C=c2/c(=O)[nH]c3nc4sc(C)c(C)c4c(=O)n23)cc1,73.2% (inactive)

# From PubChem BioAssay (NCI)
